Assay results as given in PubChem BioAssay (EPA / NIEHS).
Results filed as inconclusive are left out. Activity calls are given as the source filed them. How the source made its calls, unless noted: active means hit-call score of the fitted dose curve at least 0.9, where 1 is the maximum; inconclusive means response in the unintended direction; inactive means score below 0.9.

Experiments:
[1] = target: mouse Estrogen Receptor alpha (Era), Esr1 (gene 13982) (UniProt P19785); test: NVS_NR_mERa: NovaScreen (NVS) Nuclear Receptor Binding Assay for mouse Estrogen Receptor alpha (Era) (AID 2283378);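 further: hit means loss of bound radioligand signal relative to DMSO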
Outline: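 Test chemicals competed against a specific radioligand for binding to cell-free mouse Era. Duplicate wells at 25 uM were read 18 hours later by filter-based radiodetection, with loss of signal against DMSO scored as activity.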

[2] = target: Estrogen receptor beta (Homo sapiens) (UniProt Q92731); test: OT_ER_ERbERb_1440: Odyssey Thera (OT) 24-hour HEK293T Protein-Complementation Assay for Estrogen Receptor-beta/-beta Homodimer (AID 2283380);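 further: fluorescence gain from ER beta LBD homodimer complementation read by laser scanning cytometry; scored as signal increase over DMSO baseline for both agonists and antagonists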
Outline: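 Fluorescence increase, nuclear for agonists or whole-cell for antagonists, relative to DMSO vehicle, quantified by laser scanning cytometer after fixation and Draq5 staining. Readout from 24 h treatment of HEK293T cells carrying complementation-paired ER beta LBD (aa 310-547).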

[3] = target: Estrogen receptor (Homo sapiens) (UniProt P03372); test: OT_ERa_GFPERaERE_0480: Odyssey Thera (OT) 8-hour HeLa Transcription Induction Assay for Estrogen Receptor (AID 2283381; active means hit-call score of the fitted dose curve at least 0.9, where 1 is the maximum; inactive means score below 0.9)
Outline: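 Fluorescence microscopy with high-content image analysis measures ERE-driven GFP induction in HeLa cells at 8 h post-dose. Increases fitted against DMSO baseline.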

[4] = target: Estrogen receptor (Homo sapiens) (UniProt P03372); test: OT_ERa_GFPERaERE_0120: Odyssey Thera (OT) 2-hour HeLa Transcription Induction Assay for Estrogen Receptor (AID 2283382)
Outline: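 Fluorescence-microscopy images of the GFP-ERα/ERE reporter, scored by high-content image algorithms, give the readout. HeLa exposure lasted 2 h, and only signal increase over DMSO was fitted.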

[5] = target: Retinoic acid receptor RXR-alpha (Homo sapiens) (UniProt P19793); test: OT_NURR1_NURR1RXRa_1440: Odyssey Thera (OT) 24-hour HEK293T Protein Complementation Assay for Nurr1/retinoid X receptor (RXR) (AID 2283386)
Outline: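 Gain in fluorescence, fitted relative to DMSO, reflects Nurr1–RXRα association in HEK293T cells after 24 h dosing. Bait and prey are each linked to a reporter-protein fragment that reassembles on interaction.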

[6] = target: Peroxisome proliferator-activated receptor gamma (Homo sapiens) (UniProt P37231); test: OT_PPARg_PPARgSRC1_0480: Odyssey Thera (OT) 8-hour Protein-Complementation Assay for Peroxisome Proliferator-activated Receptor Gamma / SRC-1 Co-activator (AID 2283387);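 further: nuclear to cytoplasmic split Venus YFP fluorescence ratio reporting PPARg SRC-1 interaction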
Outline: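 Split-YFP (IFP1/IFP2) PPARg/SRC-1 reporter, HEK293T, 37 °C, 5% CO2; 8 h compound; formaldehyde fix + Draq5; high-content imaging, N/C ratio, ≥350 cells/image, positive direction vs DMSO.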

[7] = target: Peroxisome proliferator-activated receptor gamma (Homo sapiens) (UniProt P37231); test: OT_PPARg_PPARgSRC1_1440: Odyssey Thera (OT) 24-hour Protein-Complementation Assay for Peroxisome Proliferator-activated Receptor Gamma/ SRC-1 Co-activator (AID 2283388);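 further: nuclear to cytoplasmic ratio of reconstituted Venus YFP fluorescence in fixed imaged cells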
Outline: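 Transient HEK293T, YFP fragments 1-158/159-239 (mutant IFP1/IFP2) fused to PPARg/SRC-1; 24 h dosing; fix 4% formaldehyde, Draq5; Opera imaging 488/635 nm; N/C ratio, gain vs DMSO.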

[8] = target: Agonist Androgen Response Element (ARE), AR (gene 367) (UniProt P10275); test: OT_AR_ARELUC_AG_1440: Odyssey Thera (OT) 24-hour CHO-K1 Luciferase Assay for Agonist Androgen Response Element (ARE) (AID 2283379)
Outline: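 Readout: luciferase bioluminescence from CHO-K1 ARE-luc cells, measured 24 h post-dosing; agonism = increased mean luminescence vs DMSO controls, fitted in positive direction.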

[9] = target: Retinoic acid receptor RXR-alpha (Homo sapiens) (UniProt P19793); test: OT_NURR1_NURR1RXRa_0480: Odyssey Thera (OT) 8-hour HEK293T Protein Complementation Assay for Nurr1/retinoid X receptor (RXR) (AID 2283385)
Outline: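 Interaction of Nurr1 with RXRα read as reconstituted reporter fluorescence in a HEK293T fragment-complementation system, 8 h post-treatment; increase over DMSO baseline analysed.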

[10] = target: Bile acid receptor (Homo sapiens) (UniProt Q96RI1); test: OT_FXR_FXRSRC1_1440: Odyssey Thera (OT) 24-hour HEK293T Protein-Complementation Assay for Farnesoid X receptor/SRC-1 Co-activator (AID 2283384)
Outline: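 Protein-fragment complementation: FXR and SRC-1 fused to reporter fragments that reassemble on interaction, read by fluorescence intensity. Human HEK293T cells measured 24 h post-dose; positive-direction fit versus DMSO.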

[11] = CEETOX_H295R_11DCORT: CeeTox H295R High-throughput Steroidogenesis Assay for 11-Deoxycortisol (11DCORT) (AID 2283432; active means hit-call score of the fitted dose curve at least 0.9, where 1 is the maximum; inactive means score below 0.9;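 on AC50: human adrenal H295R cells prestimulated with 10 µM forskolin for 48 h; 11-deoxycortisol secreted into the medium measured by LC-MS/MS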); details: actives raise or lower the signal
Outline: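 Steroidogenesis in human H295R cells: 48 h chemical exposure after forskolin priming, 11-deoxycortisol measured by LC-MS/MS.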

Measured: AC50

Peroxisome proliferator-activated receptor gamma (Homo sapiens), sequence (P37231 whole entry, looked up, the tested form may be a part): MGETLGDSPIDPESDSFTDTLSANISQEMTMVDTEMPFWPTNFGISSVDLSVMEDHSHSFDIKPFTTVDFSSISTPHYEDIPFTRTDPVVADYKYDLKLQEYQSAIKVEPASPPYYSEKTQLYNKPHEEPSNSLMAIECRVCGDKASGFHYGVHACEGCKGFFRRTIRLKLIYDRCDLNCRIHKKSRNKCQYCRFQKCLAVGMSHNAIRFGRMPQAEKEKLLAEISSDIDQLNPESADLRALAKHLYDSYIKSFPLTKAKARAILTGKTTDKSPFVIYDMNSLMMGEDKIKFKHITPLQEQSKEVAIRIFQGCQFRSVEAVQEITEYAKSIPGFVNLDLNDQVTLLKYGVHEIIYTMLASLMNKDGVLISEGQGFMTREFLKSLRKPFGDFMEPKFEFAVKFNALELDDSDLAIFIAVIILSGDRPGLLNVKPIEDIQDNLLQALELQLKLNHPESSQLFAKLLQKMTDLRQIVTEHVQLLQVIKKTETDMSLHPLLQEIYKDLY
mouse Estrogen Receptor alpha (Era), Esr1 (gene 13982), sequence (P19785 whole entry, looked up): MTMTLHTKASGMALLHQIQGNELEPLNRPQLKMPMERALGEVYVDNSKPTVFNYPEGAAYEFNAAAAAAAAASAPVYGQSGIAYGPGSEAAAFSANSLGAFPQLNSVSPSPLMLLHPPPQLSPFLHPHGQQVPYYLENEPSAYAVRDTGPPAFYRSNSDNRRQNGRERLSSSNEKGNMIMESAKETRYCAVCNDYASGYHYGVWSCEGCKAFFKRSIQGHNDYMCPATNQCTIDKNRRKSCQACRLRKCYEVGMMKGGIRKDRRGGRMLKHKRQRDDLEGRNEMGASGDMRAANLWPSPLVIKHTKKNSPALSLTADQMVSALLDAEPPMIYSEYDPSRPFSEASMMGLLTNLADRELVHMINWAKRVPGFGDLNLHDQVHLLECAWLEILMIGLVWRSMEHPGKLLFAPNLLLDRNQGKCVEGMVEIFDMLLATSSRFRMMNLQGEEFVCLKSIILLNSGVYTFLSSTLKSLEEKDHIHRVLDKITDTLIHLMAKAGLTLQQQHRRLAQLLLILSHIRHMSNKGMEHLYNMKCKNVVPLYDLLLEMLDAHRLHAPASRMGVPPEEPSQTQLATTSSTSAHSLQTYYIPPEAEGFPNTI
Retinoic acid receptor RXR-alpha (Homo sapiens), sequence (P19793 whole entry, looked up, the tested form may be a part): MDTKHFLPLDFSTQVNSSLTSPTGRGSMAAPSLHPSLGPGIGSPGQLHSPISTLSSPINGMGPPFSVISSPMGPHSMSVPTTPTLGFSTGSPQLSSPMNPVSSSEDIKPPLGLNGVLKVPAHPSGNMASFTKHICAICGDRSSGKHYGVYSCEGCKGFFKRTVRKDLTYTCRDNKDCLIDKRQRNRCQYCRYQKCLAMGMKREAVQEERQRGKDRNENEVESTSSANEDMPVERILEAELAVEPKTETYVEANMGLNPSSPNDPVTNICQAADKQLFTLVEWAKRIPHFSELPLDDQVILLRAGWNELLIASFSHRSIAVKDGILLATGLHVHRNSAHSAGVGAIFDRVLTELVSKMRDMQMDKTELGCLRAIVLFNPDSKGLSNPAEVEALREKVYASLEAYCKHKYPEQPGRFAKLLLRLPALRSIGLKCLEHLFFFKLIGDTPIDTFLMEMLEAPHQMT
Estrogen receptor (Homo sapiens), sequence (P03372 whole entry, looked up): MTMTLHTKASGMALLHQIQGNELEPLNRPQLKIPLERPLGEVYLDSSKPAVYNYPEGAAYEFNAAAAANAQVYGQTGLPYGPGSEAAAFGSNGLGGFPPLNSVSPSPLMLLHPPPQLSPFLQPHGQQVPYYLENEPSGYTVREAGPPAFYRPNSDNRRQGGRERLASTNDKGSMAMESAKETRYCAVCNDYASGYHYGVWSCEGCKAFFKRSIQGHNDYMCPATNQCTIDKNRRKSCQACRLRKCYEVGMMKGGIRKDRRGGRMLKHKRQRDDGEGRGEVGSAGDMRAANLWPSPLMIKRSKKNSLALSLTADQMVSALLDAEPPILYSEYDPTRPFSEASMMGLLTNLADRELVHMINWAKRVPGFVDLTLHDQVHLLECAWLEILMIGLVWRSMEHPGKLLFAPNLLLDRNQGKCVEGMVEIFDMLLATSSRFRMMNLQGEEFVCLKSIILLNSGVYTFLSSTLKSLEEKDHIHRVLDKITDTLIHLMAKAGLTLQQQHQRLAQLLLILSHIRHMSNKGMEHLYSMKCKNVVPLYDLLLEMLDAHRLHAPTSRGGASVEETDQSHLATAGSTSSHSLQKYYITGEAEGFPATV
Estrogen receptor beta (Homo sapiens), sequence (Q92731 whole entry, looked up, the tested form may be a part): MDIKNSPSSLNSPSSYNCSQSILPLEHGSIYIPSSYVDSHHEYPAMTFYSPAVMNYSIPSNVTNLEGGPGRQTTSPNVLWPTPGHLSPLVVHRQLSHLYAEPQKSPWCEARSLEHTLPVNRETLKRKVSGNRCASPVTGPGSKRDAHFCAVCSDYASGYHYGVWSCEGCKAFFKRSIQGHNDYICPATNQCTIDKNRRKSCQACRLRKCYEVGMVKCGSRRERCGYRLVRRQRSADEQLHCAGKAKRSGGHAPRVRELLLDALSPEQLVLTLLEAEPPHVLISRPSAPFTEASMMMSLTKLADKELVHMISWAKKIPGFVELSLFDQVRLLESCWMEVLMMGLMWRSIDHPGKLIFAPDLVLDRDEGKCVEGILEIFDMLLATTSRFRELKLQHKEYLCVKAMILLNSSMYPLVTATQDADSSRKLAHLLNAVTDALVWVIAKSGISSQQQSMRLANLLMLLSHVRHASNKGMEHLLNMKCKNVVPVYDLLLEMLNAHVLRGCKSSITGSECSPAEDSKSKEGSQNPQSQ
Agonist Androgen Response Element (ARE), AR (gene 367), sequence (P10275 whole entry, looked up): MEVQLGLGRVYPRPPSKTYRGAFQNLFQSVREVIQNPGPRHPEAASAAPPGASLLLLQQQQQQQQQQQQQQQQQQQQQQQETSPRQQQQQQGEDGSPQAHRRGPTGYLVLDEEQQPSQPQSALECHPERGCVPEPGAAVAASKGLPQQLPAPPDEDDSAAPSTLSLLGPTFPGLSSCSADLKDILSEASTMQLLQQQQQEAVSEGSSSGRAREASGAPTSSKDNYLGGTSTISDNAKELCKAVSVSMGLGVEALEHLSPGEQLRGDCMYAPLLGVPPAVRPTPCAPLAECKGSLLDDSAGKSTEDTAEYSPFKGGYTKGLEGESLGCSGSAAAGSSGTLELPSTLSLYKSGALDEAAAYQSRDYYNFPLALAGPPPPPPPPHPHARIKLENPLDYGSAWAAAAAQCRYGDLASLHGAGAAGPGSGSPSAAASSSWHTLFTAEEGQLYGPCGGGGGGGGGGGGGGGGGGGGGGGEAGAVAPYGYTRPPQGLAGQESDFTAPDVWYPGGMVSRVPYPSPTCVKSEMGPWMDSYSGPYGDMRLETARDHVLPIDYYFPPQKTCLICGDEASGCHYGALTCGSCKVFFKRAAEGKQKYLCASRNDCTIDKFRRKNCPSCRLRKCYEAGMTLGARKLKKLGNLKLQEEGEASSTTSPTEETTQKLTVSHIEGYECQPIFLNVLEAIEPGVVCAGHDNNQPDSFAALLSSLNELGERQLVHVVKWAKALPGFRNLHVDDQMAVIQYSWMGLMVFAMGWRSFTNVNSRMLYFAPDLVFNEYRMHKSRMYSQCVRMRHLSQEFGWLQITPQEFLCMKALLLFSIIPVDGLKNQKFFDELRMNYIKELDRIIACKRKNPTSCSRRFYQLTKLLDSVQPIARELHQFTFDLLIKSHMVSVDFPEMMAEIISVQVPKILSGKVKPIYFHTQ
Bile acid receptor (Homo sapiens), sequence (Q96RI1 whole entry, looked up, the tested form may be a part): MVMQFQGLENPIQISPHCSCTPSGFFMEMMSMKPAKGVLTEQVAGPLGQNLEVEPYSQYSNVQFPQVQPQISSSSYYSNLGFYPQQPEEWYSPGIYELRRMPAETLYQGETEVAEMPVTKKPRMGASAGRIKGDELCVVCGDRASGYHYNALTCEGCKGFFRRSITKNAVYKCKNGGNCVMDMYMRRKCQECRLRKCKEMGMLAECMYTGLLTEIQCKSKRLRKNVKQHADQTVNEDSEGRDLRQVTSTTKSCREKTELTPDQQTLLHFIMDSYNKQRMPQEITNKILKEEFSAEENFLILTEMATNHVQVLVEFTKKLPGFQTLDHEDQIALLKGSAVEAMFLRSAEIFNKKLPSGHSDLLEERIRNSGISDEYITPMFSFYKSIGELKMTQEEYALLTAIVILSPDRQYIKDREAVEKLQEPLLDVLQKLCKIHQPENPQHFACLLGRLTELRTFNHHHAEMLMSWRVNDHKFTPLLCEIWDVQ

CC(O)CN (configuration not stated)
inactive: [2] | [3] | [4] | [5] | [6] | [7]
active: [1] 6.65 µM

CC(C)(CO)CO
inactive: [8] | [2] | [3] | [4] | [5]

COc1ccccc1O
not listed: [8] | [9] | [10] | [11]
inactive: all other assays above

CC(=O)OC(C)(C)C
inactive: [2] | [3] | [4] | [9] | [7]

CC(=O)c1ccc(O)cc1
not listed: [1] | [8] | [10] | [11]
inactive: all other assays above

CC(=O)c1ccc2ccccc2c1
not listed: [1] | [8] | [9]
inactive: all other assays above

CCCCCCC(C)O (configuration not stated)
not listed: [8] | [9] | [10] | [11]
inactive: all other assays above

CCCCCC1C(=O)CCC1CC(=O)OC (configuration not stated)
inactive: [3] | [4] | [9] | [6] | [7]

CCCO
inactive: [2] | [3] | [4] | [5] | [6] | [7]

CCCCOCCOCCO
inactive: [2] | [3] | [4] | [5] | [6] | [7]

CC(=O)N(C)C
inactive: [3] | [4] | [6] | [7]

O=C(OCc1ccccc1)c1ccccc1O
inactive: [3] | [4] | [11]
active: [2] 49.7 µM

CCCC1CCC(=O)CC1
inactive: [2] | [3] | [4] | [5] | [6] | [7]

CCCCC(CC)COCCO (configuration not stated)
inactive: [2] | [3] | [4] | [5] | [6] | [7]

CCCCOCCOCCOCCO
inactive: [2] | [3] | [4] | [6] | [7]

OC[C@@H](O)[C@H](O)[C@@H](O)[C@@H](O)CO
inactive: [3] | [4] | [9] | [5] | [6] | [7]

CCCCCCCCOC(C)=O
inactive: [3] | [4] | [5] | [6] | [7]

CC(O)CNCC(C)O (configuration not stated)
active: [3] 29.8 µM
inactive: [4] | [6] | [7]

C1=COCCC1
inactive: [3] | [4] | [9] | [6] | [7]

c1coc(CNc2ncnc3nc[nH]c23)c1
inactive: [3] | [4] | [6] | [7] | [11]

c1ccc(OCCOc2ccccc2)cc1
inactive: [2] | [3] | [4] | [6] | [7] | [11]

CC(=O)OC(C)(C)C1CC=C(C)CC1 (configuration not stated)
inactive: [3] | [4] | [6] | [7]

OCCCO
inactive: [11]

CC(C)N(c1ccccc1)C(C)C
inactive: [2] | [3] | [4] | [5] | [6] | [7]

COc1ccc(OC)cc1
inactive: [3] | [4] | [9] | [5] | [6] | [7]

CCCCCCCC(=O)N(C)C
inactive: [2] | [3] | [4] | [5] | [6] | [7]

Cc1cccc(C)c1
inactive: [3] | [4] | [5] | [6] | [7]

CC1=CCC(C(C)C)=CC1
inactive: [3] | [4] | [9] | [5]

O=Cc1ccccc1O
inactive: [3] | [4] | [6] | [7]

CC(=N[Si](C)(C)C)O[Si](C)(C)C
inactive: [11]

CCCC[N+](C)(CCCC)CCCC
inactive: [2] | [5] | [6] | [7]

NC(N)=S
inactive: [3] | [4] | [9] | [5] | [6] | [7]

O=c1cc(-c2ccc(O)cc2)oc2cc(O)cc(O)c12
inactive: [6] | [7]
active: [11] 8.73 µM

COC(=O)c1ccc(C(=O)OC)cc1
inactive: [2] | [3] | [4] | [5] | [6] | [7]

C=CC(C)CCCC(C)(C)O (configuration not stated)
inactive: [2] | [3] | [4] | [5] | [6] | [7]

CCCC(O)C(CC)CO (configuration not stated)
inactive: [2] | [3] | [4] | [5] | [6] | [7]
